Test results published in PubChem BioAssay AID602393 (Broad Institute, 2012).
Screen size: about 350,000 compounds; about 7,000 (2%) were called active. This is one part of a sample in which actives are shown more often than they occur. A number with no mark means an inactive call. Rule as the data show it: active = activation above about 40%; inconclusive = no clear call, values can overlap the other calls; inactive = below that.

Assay: Bmi1 luciferase reporter increase in mESCs, primary screen, esBAF inhibitor project, mouse ES cells, Bmi1 luciferase knock-in, single point (AID 602393);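 also: 0% = median of the plate's neutral control wells and 100% = double that signal; a rise in the Bmi1 reporter signal indicates esBAF inhibition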
Conditions: 24 h, at 12.5 µM, hits give high values, 100% = twice the neutral-well signal
Compound `Clc1cccc(Cc2c(-c3cccc(Cl)c3)nc3ccc(Cl)cn23)c1` has a reporter increase of 35.2%.
In the case of `COc1cccc(/C(C)=N/Nc2ncc(Cl)cc2Cl)c1`, the reporter increase is reported as 54% (active).
`O=C1C(Cc2ccc(O)cc2)NC(=S)N1Cc1ccccc1` (stereo not drawn) showed a reporter increase of -6.04%.
For `O=C(C[C@H]1CC[C@@H](NC(=O)Nc2ccc(C(F)(F)F)cc2)[C@H](CO)O1)NCc1cc(F)cc(F)c1`, the reporter increase was 2.19%.
With `CC(=O)Nc1cccc(-c2cnc3ccccc3n2)c1` the reporter increase was 72.3% (active).
For `COc1ccc2c(c1)CCc1c(C(=O)N3CCc4ccccc4C3)noc1-2`, the reporter increase was 26.1%.
With `COc1ccc(S(=O)(=O)Nc2cccc3c2O[C@@H](CN(C)C(=O)NC(C)C)[C@H](C)CN([C@@H](C)CO)C3=O)cc1` the reporter increase was -7.18%.
With `O=C(Nc1ccc(Cl)c(Cl)c1)c1ccccc1NC(=O)C1CC=CCC1C(=O)O` (stereo not drawn) the reporter increase was 92.4% (active).
For `O=C(Nc1ccc2c(c1)OCO2)N[C@@H]1CC[C@H](CC(=O)N2CCN(c3ccccc3)CC2)O[C@@H]1CO`, the reporter increase was -0.613%.
In the case of `C[n+]1cc(-c2ccccc2)oc1-c1ccccc1`, the reporter increase is reported as 51.8% (active).
In the case of `CO[C@H]1CN(C)C(=O)c2cc(NS(C)(=O)=O)ccc2OC[C@@H](C)N(C)C[C@@H]1C`, the reporter increase is reported as 0.827%.
Compound `COCC(=O)N1C[C@H]2[C@@H](c3ccccc31)[C@@H](CO)N2Cc1ccccc1` has a reporter increase of -3.85%.
`O=C(N/N=C\c1cccc(Br)c1)c1ccccc1-n1cccc1` gave a reporter increase of 3.44%.
For `COc1cccc(C(=O)NNC(=O)/C=C/c2ccccc2)c1`, the reporter increase was -6.98%.
Work on `COc1ccc(CN(C)C[C@@H]2OCCCC[C@H](C)Oc3ccc(NS(=O)(=O)c4ccc(F)cc4)cc3C(=O)N([C@@H](C)CO)C[C@@H]2C)cc1` yielded a reporter increase of -7.82%.
Work on `COc1ccc(C2CC(c3cccc(OC)c3)=NN2c2ccc(S(N)(=O)=O)cc2)cc1` (stereo not drawn) yielded a reporter increase of 4.76%.
For `CNC(=O)C[C@H]1CC[C@@H]2[C@@H](COc3ccc(NC(=O)c4ccc(F)c(F)c4)cc3C(=O)N2C)O1`, the reporter increase was 0.615%.
In the case of `COc1ccc(/C=N/OCc2ccccc2C#N)c(OC)c1`, the reporter increase is reported as 82.2% (active).
Work on `COc1cccc(S(=O)(=O)N[C@@H]2CC[C@H](CCNC(=O)Cc3ccncc3)O[C@@H]2CO)c1` yielded a reporter increase of 3.37%.
`CCC(=O)Nc1ccc2c(c1)OC[C@H](C)N(Cc1ccccc1F)C[C@H](C)[C@@H](OC)CN(C)C2=O` showed a reporter increase of 0.435%.
In the case of `COc1ccc(C(=O)COC(=O)CN2C(=O)C3CC=CCC3C2=O)c(OC)c1` (stereo not drawn), the reporter increase is reported as -4.47%.
`CCC(=O)Nc1ccc2c(c1)C(=O)N(C)[C@@H]1CC[C@@H](CC(=O)N[C@@H](C)c3ccccc3)O[C@@H]1CO2` showed a reporter increase of -1.27%.
In the case of `CCCc1cn(CC[C@@H]2CC[C@@H](NC(=O)C3CC3)[C@H](CO)O2)nn1`, the reporter increase is reported as 1.12%.
For `COc1ccccc1N1CCN(/N=C\C(Br)=C\c2ccccc2)CC1`, the reporter increase was 24.6%.
`CCOC(=O)c1ccc(NC(=O)CNC(=O)c2ccco2)cc1` gave a reporter increase of -2.33%.
`Cc1ccccc1S(=O)(=O)NCC[C@@H]1CC[C@H](NC(=O)C2CCC2)[C@@H](CO)O1` showed a reporter increase of -0.558%.
With `O=C(Nc1ccc(F)cc1)C(=O)c1cn(CC(=O)N2CCOCC2)c2ccccc12` the reporter increase was 41% (active).
For `COc1ccc(NC(=O)N(C)C[C@@H]2OCCCC[C@H](C)Oc3ccc(NS(=O)(=O)c4cn(C)cn4)cc3C(=O)N([C@@H](C)CO)C[C@@H]2C)cc1`, the reporter increase was 1.74%.
In the case of `COc1ccc(C2=Nc3ccccc3NC(=O)C2N(C(=O)c2cc3ccccc3[nH]2)c2ccccc2)cc1` (stereo not drawn), the reporter increase is reported as 47.8% (active).
With `COc1cccc(C(=O)Nc2nnc(S(=O)(=O)N(C)c3ccccc3)s2)c1` the reporter increase was 3.61%.
For `O=C(NCc1ccccn1)c1cc(-c2ccccc2Cl)on1`, the reporter increase was 54.4% (active).
Work on `O=C(NCCc1ccc2c(c1)OCCO2)c1cc2ccccc2o1` yielded a reporter increase of 24.4%.
`CC(C)(C)NC(=O)NC(=O)COC(=O)CCC1CCCCC1` showed a reporter increase of -5.79%.
Work on `CCCNC(=O)N1C[C@@H](C)[C@@H](OC)CN(C)C(=O)c2ccc(NC(=O)CCC)cc2OC[C@H]1C` yielded a reporter increase of -1.55%.
For `Cc1cc(NC(=O)COn2nnc3ccccc32)no1`, the reporter increase was -6.87%.
With `CCCN(C)C[C@H]1Oc2ncc(-c3cccnc3)cc2C(=O)N([C@@H](C)CO)C[C@@H]1C` the reporter increase was 5.67%.
Work on `CCC(=O)N1C[C@@H](C)[C@H](OC)CN(C)C(=O)c2cc(NC(=O)c3cc(C)on3)ccc2OC[C@@H]1C` yielded a reporter increase of 6.47%.
Compound `Cc1ccc(SCC(=O)NC(=O)NCc2ccco2)c(C)c1` has a reporter increase of -6.07%.
`O=C(Cn1nnc(-c2ccccc2)n1)NC(=O)NC1CCCC1` gave a reporter increase of -2.48%.
`O=C(NCc1ccccn1)Nc1ccc(Cl)cc1` gave a reporter increase of 21.5%.
Work on `O=C(NCc1ccccc1)c1onc(CSc2nc3ccccc3[nH]2)c1C(=O)NCc1ccccc1` yielded a reporter increase of -3.03%.
`COc1cccc(S(=O)(=O)Nc2ccc3c(c2)[C@@H]2C[C@@H](CC(=O)NC4CCCCC4)O[C@H](CO)[C@@H]2O3)c1` showed a reporter increase of 9.31%.
With `Cc1ccc(-c2noc(CC(c3ccccc3)c3ccccc3)n2)cc1` the reporter increase was 0.61%.
For `Nc1scc(-c2ccncc2)c1Cl`, the reporter increase was 47.9% (active).
Work on `CN(C)C(=O)CCc1ccc2c3c([nH]c2c1)[C@]1(C)[C@@H](C(=O)N2CCCCC2)C[C@H](CC(=O)NCCC2=CCCCC2)C(=O)N1CC3` yielded a reporter increase of 8%.
`CC(C)NC(=O)N(C)C[C@H]1Oc2c(NC(=O)c3ccncc3)cccc2C(=O)N([C@@H](C)CO)C[C@H]1C` showed a reporter increase of 1.56%.
`CC(C)C#Cc1cnc2c(c1)C(=O)N([C@@H](C)CO)C[C@@H](C)[C@@H](CN(C)C(=O)c1cccc(F)c1)O2` gave a reporter increase of 4.18%.
With `CCOC(=O)c1c(C)nc(-c2ccccc2)nc1NC(=O)C(C)C` the reporter increase was 42.3% (active).
